Results filed as inconclusive are left out. Values without a mark were called inactive. Calls of active or inactive are those of the source. Unless noted, the call rests on the fitted dose curve; in most records, active means well fitted curve in the direction sought with a large enough effect in the repeat runs; inconclusive means weak or mixed curves; inactive means no such curve, though single readings can be large; an effect the other way counts as inactive or inconclusive.

Assay [1] has as its target Aryl hydrocarbon receptor (Homo sapiens) (UniProt P35869). Description: qHTS assay to identify small molecule that activate the aryl hydrocarbon receptor (AhR) signaling pathway (AID 743085). Further: nearly all actives have a fitted effect of over 15% in size. Further: potency means the concentration at half of the fitted maximal effect.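 On activation: HG2L7.5c1 human HepG2 liver cells with stably integrated DRE-driven firefly reporter; series mostly up to about 70 µM.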 The method in brief: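 AhR agonist activity is inferred from enhanced light output of a DRE-controlled firefly luciferase reporter in HepG2 cells, measured with ONE-Glo following 24 h treatment at 37C.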

The nature of assay [2]: qHTS assay to identify small molecule that activate the aryl hydrocarbon receptor (AhR) signaling pathway - cell viability counter screen (AID 743086).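 Further: HepG2 liver cells carrying the AhR DRE luciferase reporter; series mostly up to about 70 µM; nearly all actives have a fitted effect of over 45% in size.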 A digest of the protocol:
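HepG2-AhR-luc (HG2L7.5c1) cells, 4000/well, treated 24 h at 37 C with compound; viability measured as CellTiter-Fluor fluorescence after 30 min in the same wells as the luciferase read.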

The target of assay [3] is Peroxisome proliferator-activated receptor gamma (Homo sapiens) (UniProt P37231). As to the kind of experiment: qHTS assay to identify small molecule agonists of the peroxisome proliferator-activated receptor gamma (PPARg) signaling pathway (AID 743094; active means well fitted activation curve with a large enough effect in the signal ratio in the repeat runs, not every such curve was filed as active; the % refers to the signal ratio). The method in brief: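 Beta-lactamase FRET fluorescence was the read-out after a 1 h room-temperature substrate step, following 17 h compound treatment at 37C of HEK293H cells expressing a UAS-driven bla reporter responsive to PPARg.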
Sequence of Peroxisome proliferator-activated receptor gamma (Homo sapiens) (P37231 whole entry, looked up): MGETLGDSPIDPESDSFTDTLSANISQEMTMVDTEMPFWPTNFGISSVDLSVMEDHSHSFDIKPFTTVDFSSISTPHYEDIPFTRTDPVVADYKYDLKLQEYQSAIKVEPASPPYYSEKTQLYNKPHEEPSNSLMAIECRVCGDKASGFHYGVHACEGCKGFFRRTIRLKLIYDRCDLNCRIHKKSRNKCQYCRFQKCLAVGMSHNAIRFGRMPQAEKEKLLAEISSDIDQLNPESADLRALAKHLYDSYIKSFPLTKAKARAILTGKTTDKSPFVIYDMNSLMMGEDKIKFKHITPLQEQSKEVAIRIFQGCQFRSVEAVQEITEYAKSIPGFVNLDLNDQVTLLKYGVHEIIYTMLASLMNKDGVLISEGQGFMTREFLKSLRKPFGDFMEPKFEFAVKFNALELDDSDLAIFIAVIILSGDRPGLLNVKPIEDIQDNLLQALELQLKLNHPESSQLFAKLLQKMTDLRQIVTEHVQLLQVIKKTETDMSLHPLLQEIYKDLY

The target is the same in assay [4]. Description: qHTS assay to identify small molecule antagonists of the peroxisome proliferator-activated receptor gamma (PPARg) signaling pathway (AID 743191; calls by dose curve; further: series mostly up to about 63 µM; nearly all actives have a fitted effect of over 30% in size). The method in brief:
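GeneBLAzer PPARg UAS-bla HEK293H cells, 5 h post-plating, exposed to compounds 17 h at 37C. LiveBLAzer B/G FRET substrate added for 1 h at room temperature; beta-lactamase reporter read by fluorescence intensity.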

Assay [5] can be described thus: qHTS assay to identify small molecule antagonists of the peroxisome proliferator-activated receptor gamma (PPARg) signaling pathway - cell viability counter screen (AID 743194). Further: nearly all actives have a fitted effect of over 55% in size. The method in brief:
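Cytotoxicity counter screen in PPARg-bla HEK293H cells, same wells as reporter assay. Compounds plus 50 nM rosiglitazone (final) for 17 h at 37 C, then viability read by CellTiter-Glo luminescence.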

Assay [6] in a line: qHTS assay for small molecule agonists of the antioxidant response element (ARE) signaling pathway (AID 743202; active means well fitted activation curve with a large enough effect in the signal ratio in the repeat runs, not every such curve was filed as active; the % refers to the signal ratio). A digest of the protocol: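 ARE-bla HepG2 cells (beta-lactamase reporter under the antioxidant response element), plated 5 hours, then exposed to compounds 16 hours at 37 C. LiveBLAzer B/G FRET substrate added for 2 hours at room temperature; fluorescence intensity read.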

Assay [7] in a line: qHTS assay for small molecule agonists of the antioxidant response element (ARE) signaling pathway - cell viability counter screen (AID 743203; calls by dose curve; further: nearly all actives have a fitted effect of over 55% in size). A digest of the protocol:
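HepG2 cells carrying ARE-driven beta-lactamase; 2,000 cells/well; 5 hrs plating; compound pinned from DMSO; 16 hrs 37C/5% CO2; CellTiter-Glo added; 30 min RT; luminescence.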

The nature of assay [8]: qHTS assay for small molecule activators of the heat shock response signaling pathway - cell viability counter screen (AID 743209). Further: nearly all actives have a fitted effect of over 50% in size. The method in brief:
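Luminescence from CellTiter-Glo, added after the beta-lactamase FRET read, gave the viability signal. Cells were HSE-bla HeLa treated with DMSO-dissolved compounds for 5 h at 37 C following overnight plating.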

The nature of assay [9]: qHTS assay for small molecule activators of the heat shock response signaling pathway (AID 743210; active means well fitted activation curve with a large enough effect in the signal ratio in the repeat runs, with a control signal flat, not every such curve was filed as active; the % refers to the signal ratio; further: series mostly up to about 63 µM). A digest of the protocol:
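HSE-bla HeLa cells (beta-lactamase reporter under heat shock response elements), plated overnight, then exposed to compounds 5 h at 37 C; LiveBLAzer B/G FRET substrate added, 2.5 h at room temperature, fluorescence intensity read.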

Assay [10] in a line: qHTS assay to identify small molecule agonists of the peroxisome proliferator-activated receptor delta (PPARd) signaling pathway - cell viability counter screen (AID 743211). Further: nearly all actives have a fitted effect of over 55% in size. The method in brief: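 qHTS cell viability: PPARd-bla HEK293H; 17 h cpd, 37C; CellTiter-Glo, luminescence at 30 min RT.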

Sequence of Aryl hydrocarbon receptor (Homo sapiens) (P35869 whole entry, looked up): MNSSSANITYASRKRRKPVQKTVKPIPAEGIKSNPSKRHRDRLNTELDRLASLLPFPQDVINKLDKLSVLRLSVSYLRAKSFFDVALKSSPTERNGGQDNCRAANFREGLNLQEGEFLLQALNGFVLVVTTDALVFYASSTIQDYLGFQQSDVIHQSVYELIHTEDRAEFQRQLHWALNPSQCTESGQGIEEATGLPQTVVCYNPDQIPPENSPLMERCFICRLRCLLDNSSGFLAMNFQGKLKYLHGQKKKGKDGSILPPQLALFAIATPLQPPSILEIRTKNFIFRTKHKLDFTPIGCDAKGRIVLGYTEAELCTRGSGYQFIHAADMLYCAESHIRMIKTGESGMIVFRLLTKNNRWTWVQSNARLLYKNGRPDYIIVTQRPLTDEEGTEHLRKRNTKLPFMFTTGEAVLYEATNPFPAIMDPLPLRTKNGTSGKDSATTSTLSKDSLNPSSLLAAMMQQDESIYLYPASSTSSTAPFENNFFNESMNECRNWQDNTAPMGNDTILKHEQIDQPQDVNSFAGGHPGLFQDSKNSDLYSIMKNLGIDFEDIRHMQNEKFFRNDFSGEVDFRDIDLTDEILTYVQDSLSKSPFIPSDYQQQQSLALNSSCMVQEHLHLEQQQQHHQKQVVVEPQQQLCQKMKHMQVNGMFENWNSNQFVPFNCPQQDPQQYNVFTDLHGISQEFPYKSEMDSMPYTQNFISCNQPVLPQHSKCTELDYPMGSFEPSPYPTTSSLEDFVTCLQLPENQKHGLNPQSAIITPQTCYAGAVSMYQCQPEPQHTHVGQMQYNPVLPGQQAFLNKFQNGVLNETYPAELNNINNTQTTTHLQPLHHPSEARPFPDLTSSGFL

Turning to `CC(=O)Nc1ccc(OCCOCCOc2ccc(NC(C)=O)cc2)cc1`, the Potency entry in assay [1], in assay [6] and in assay [8] was “inactive” in each case. The result in assay [2], in assay [3], in assay [4], in assay [5], in [7] and in assay [9] was inactive. Further, the call in [10] was inactive.
As to `Cc1cc(C)c(N)c(Cl)c1`, the Potency result in assay [1], in [6] and in assay [8] was “inactive” throughout. Besides, the compound was called inactive in assay [2], in [3], in [4], in assay [5], in assay [7] and in assay [9]. The compound was called inactive in [10].
As to `CCOC(=O)[C@H](CCc1ccccc1)N[C@H]1CS[C@H](c2cccs2)CN(CC(=O)O)C1=O`, the Potency entry in assay [1], in [6] and in [8] was “inactive” throughout. The call in assay [2], in assay [3], in assay [4], in assay [5], in [7] and in assay [9] was inactive. For the same compound, in [10], the result was inactive.
With `O=C(O)CCCCCCCCCC(=O)O`, the Potency entry in assay [1], in assay [6] and in [8] was “inactive” each time. In addition, the result in assay [2], in [3], in assay [4], in [5], in assay [7] and in assay [9] was inactive. Further, the compound was classed as inactive in [10].
As for `COC(=O)c1ccc(C(=O)O)cc1`, the Potency result in assay [1], in [6] and in [8] was “inactive” throughout. For the same compound, the compound was called inactive in assay [2], in [3], in assay [4], in assay [5], in [7] and in assay [9].
Turning to `Cc1ccc2cccnc2c1`, the Potency entry in [1], in assay [6] and in assay [8] was “inactive” throughout. Further, the compound was classed as inactive in assay [2], in assay [3], in assay [4], in assay [5], in assay [7] and in assay [9]. Also, in assay [10], the compound was called inactive.
For `CC(C)OCCO`, the Potency entry in [1], in assay [6] and in assay [8] was “inactive” in each case. The compound was classed as inactive in [2], in assay [3], in assay [4], in assay [5], in [7] and in [9]. Also, the compound was classed as inactive in assay [10].
On to `CN(C)CCc1c[nH]c2ccc(C[C@H]3COC(=O)N3)cc12`, for which the Potency result in assay [1], in assay [6] and in assay [8] was “inactive” each time. Besides, the result in [2], in [3], in [4], in assay [5], in [7] and in assay [9] was inactive. In addition, the compound was called inactive in [10].
For the compound `CCc1ncc(C)[nH]1`, the Potency entry in assay [1], in assay [6] and in assay [8] was “inactive” in each case. Also, the outcome in assay [2], in [3], in [4], in assay [5], in assay [7] and in assay [9] was inactive. Besides, the call in [10] was inactive.
Turning to `CCCCC(CC)COC(=O)CC#N` (stereo unspecified), the Potency entry in assay [1], in assay [6] and in [8] was “inactive” in each case. The call in [2], in assay [3], in [4], in assay [5], in assay [7] and in assay [9] was inactive. Besides, the compound was classed as inactive in assay [10].
`Cc1ccc(NC(N)=O)cc1`: the Potency entry in assay [1], in assay [6] and in assay [8] was “inactive” in each case. The compound was called inactive in [2], in assay [3], in assay [4], in [5], in assay [7] and in assay [9]. The result in assay [10] was inactive.
On to `O=C(O)CCC(=O)Nc1ccc(S(=O)(=O)Nc2nccs2)cc1`, for which the Potency result in assay [1], in [6] and in assay [8] was “inactive” in each case. In addition, the compound was classed as inactive in assay [2], in assay [3], in assay [4], in assay [5], in assay [7] and in [9]. Further, in assay [10], the result was inactive.
As for `Cc1nc2ccc(Cl)cc2[nH]1`, the Potency in assay [1] was 30.6 µM (active). Moreover, the compound was called inactive in assay [2], in assay [3], in assay [4], in [5], in [7] and in assay [9]. Besides, in assay [8], the Potency result was “inactive”.
`CC(=O)c1c(C)cc(C(C)(C)C)cc1C`: the Potency result in [1] and in [8] was “inactive” in each case. The result in assay [2], in assay [3], in assay [4], in assay [5], in [7] and in assay [9] was inactive. The compound was classed as inactive in assay [10].
`CCCOc1ccc(C(=O)OCCN(CC)CC)cc1N`: the Potency in [1] was 1.33 µM (active). Besides, the compound was called inactive in assay [2], in assay [3], in assay [4], in [5], in [7] and in assay [9]. Further, the result in [10] was inactive. The Potency entry in assay [8] is “inactive”.
`OCCC(F)(F)C(F)(F)C(F)(F)C(F)(F)C(F)(F)C(F)(F)F`: the Potency entry in [1] and in [8] was “inactive” throughout. In addition, the outcome in assay [2], in [3], in [4], in assay [5], in assay [7] and in assay [9] was inactive. Besides, the compound was called inactive in [10].
Turning to `CC/C=C\CCCCCCCCCCOC(C)=O`, the Potency entry in assay [1] and in assay [8] was “inactive” in each case. The call in assay [2], in assay [3], in assay [4], in assay [5], in assay [7] and in [9] was inactive.
Take `CCCCC(CC)CCC(CC(C)C)OS(=O)(=O)O` (stereo unspecified): the Potency entry in [1] is “inactive”. The compound was classed as inactive in assay [2], in assay [3], in assay [4], in [5], in [7] and in assay [9].
For `CC(C)OC(=O)C(C(=O)OC(C)C)=C1SC=CS1`, the Potency entry in assay [1] and in [8] was “inactive” in each case. Also, the compound was called inactive in assay [2], in assay [3], in assay [4], in assay [5] and in [7].
In the case of `CC(C)(C)C(=O)CC(=O)C(C)(C)C`, the Potency result in [1] and in [8] was “inactive” each time. The outcome in assay [2], in assay [3], in assay [4], in assay [5] and in [7] was inactive.
Take `N[C@H]1C(O)O[C@H](CO)[C@@H](O)[C@@H]1O` (stereo partly specified): the Potency result in assay [1] and in assay [8] was “inactive” each time. The call in assay [2], in assay [3], in assay [4], in [5], in assay [7] and in assay [9] was inactive. Also, in assay [10], the call was inactive.
Regarding `CC(C)(C)C(=O)CCc1ccc(Cl)cc1`, the Potency result in assay [1] and in assay [6] was “inactive” each time. Besides, the outcome in assay [2], in assay [3], in [4], in [5], in [7] and in assay [9] was inactive. Also, the compound was called inactive in assay [10].
Regarding `CCCCNCC`, the Potency entry in assay [1] and in assay [8] was “inactive” in each case. Also, the result in assay [2], in assay [3], in assay [4], in assay [5], in assay [7] and in assay [10] was inactive.
Consider `NC[C@H]1O[C@H](O[C@H]2[C@H](O)[C@@H](O[C@H]3O[C@H](CO)[C@@H](O)[C@H](N)[C@H]3O)[C@H](N)C[C@@H]2N)[C@H](N)[C@@H](O)[C@@H]1O`, for which the Potency entry in assay [1] and in assay [8] was “inactive” in each case. Also, the compound was called inactive in [2], in assay [3], in assay [4], in assay [5], in [7] and in [10].
With `N#Cc1ccccc1C#N`, the Potency entry in [1] and in assay [6] was “inactive” throughout. Moreover, the outcome in assay [2], in assay [3], in assay [4], in [5], in assay [7] and in [9] was inactive. For the same compound, the compound was called inactive in [10].
For the compound `Cc1ccccc1C#N`, in assay [1], the Potency result is “inactive”. The result in assay [2], in assay [3], in assay [4], in assay [5], in assay [7] and in assay [9] was inactive. Further, the outcome in assay [10] was inactive.
With `CC(C)C(C)C`, the Potency entry in [1] and in assay [8] was “inactive” in each case. Also, the compound was called inactive in assay [2], in assay [3], in [4], in assay [5], in assay [7] and in assay [9].
Consider `CCCCN=C(N)N=C(N)N`, for which the Potency result in assay [1] and in [8] was “inactive” in each case. Besides, the call in [2], in assay [3], in assay [4], in assay [5], in assay [7] and in assay [9] was inactive. Moreover, the outcome in assay [10] was inactive.

(Values after PubChem BioAssay (Tox21).)
